# Test results taken from PubChem BioAssay (Tox21).
# Results filed as inconclusive are left out. Where a call stands in place of a potency, no number is given. Values without a mark were called inactive. Active and inactive are the calls of the source. The call rests on the fitted dose curve.
# Target: Peroxisome proliferator-activated receptor gamma (Homo sapiens) (UniProt P37231)
# Test: qHTS assay to identify small molecule antagonists of the peroxisome proliferator-activated receptor gamma (PPARg) signaling pathway (AID 743191); further: nearly all actives have a fitted effect of over 30% in size
# Conditions: HEK293H PPARg-UAS-bla, beta-lactamase ratio, antagonist, 17 h; series mostly up to 62.6 µM
# Text: U.S. Tox21 Program National Center for Advancing Translational Sciences [NCATS] NIH Chemical Genomics Center [NCGC] U.S. Environmental Protection Agency [EPA] National Institutes of Environmental Health Sciences [NIEHS] National Toxicology Program [NTP] U.S. Food and Drug Administration [FDA] Tox21 Assay Overview: The peroxisome proliferator-activated receptors (PPARs) are lipid-activated transcription factors of the nuclear receptor superfamily with three distinct subtypes namely PPAR alpha, PPAR delta (also called PPAR beta) and PPAR gamma (PPARg). All these subtypes heterodimerize with Retinoid X receptor (RXR) and these heterodimers regulate transcription of various genes. PPAR-gamma receptor (glitazone receptor) is involved in the regulation of glucose and lipid metabolism. To identify the compounds that inhibit PPAR-gamma signaling, GeneBLAzer PPAR gamma UAS-bla HEK293H cell line (Invitrogen, Carlsbad, CA, USA) containing a beta-lactamase reporter gene under control of an Upstream Activator Sequence (UAS) was used to screen the Tox21 compound library.
# Tox21 Assay Protocol Summary: PPARg-bla cells were dispensed at 3000 cells/6uL/well in 1536-well black wall/clear bottom plates using a Multidrop Combi (Thermo Fisher Scientific, Waltham, MA) dispenser. After the assay plates were incubated at 37C and 5% CO2 for 5 h, 23 nL of compounds dissolved in DMSO, positive controls or DMSO only was transferred to the assay plate by a Pintool station (Kalypsys, San Diego, CA). The assay plates were incubated at 37C for 17 h. After 1 uL of LiveBLAzerTM B/G FRET substrate was added using a Bioraptr Flying Reagent Dispenser (FRD) workstation (Beckman Coulter, Indianapolis, IN, USA), the plates were incubated at room temperature for 1 h, and fluorescence intensity was measured by an Envision plate reader (PerkinElmer, Shelton, CT).
# Potency means the concentration at half of the fitted maximal effect.
# Sequence of Peroxisome proliferator-activated receptor gamma (Homo sapiens) (P37231 whole entry, looked up): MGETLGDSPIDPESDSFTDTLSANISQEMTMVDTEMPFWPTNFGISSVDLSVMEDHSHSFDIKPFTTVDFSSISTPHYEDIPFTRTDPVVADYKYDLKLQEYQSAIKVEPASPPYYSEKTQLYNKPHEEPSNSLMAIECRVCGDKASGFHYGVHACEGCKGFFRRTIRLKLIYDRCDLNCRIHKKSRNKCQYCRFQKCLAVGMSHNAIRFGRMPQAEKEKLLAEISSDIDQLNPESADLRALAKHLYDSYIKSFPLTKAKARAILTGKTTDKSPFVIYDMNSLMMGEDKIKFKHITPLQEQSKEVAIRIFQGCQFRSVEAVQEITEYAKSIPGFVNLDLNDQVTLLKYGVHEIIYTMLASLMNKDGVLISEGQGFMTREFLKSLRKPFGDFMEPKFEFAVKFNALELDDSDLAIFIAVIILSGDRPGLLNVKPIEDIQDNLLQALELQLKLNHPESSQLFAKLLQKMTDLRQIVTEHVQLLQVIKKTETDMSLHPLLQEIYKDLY
Compound,Potency,"ratio activity, negative = inhibition"
NS(=O)(=O)c1cc2c(cc1Cl)NC(CC1CCCC1)NS2(=O)=O (stereo not given),inactive,
C=C(C)C(=O)OC1CC(C)CC(C)(C)C1 (stereo not given),inactive,
Cc1ccccc1N1CCN(CCc2nnc3n2CCCC3)CC1,inactive,
C[C@H](CCC(=O)O)[C@H]1CC[C@H]2[C@@H]3[C@H](O)C[C@@H]4C[C@H](O)CC[C@]4(C)[C@H]3C[C@H](O)[C@]12C,inactive,
C1=CCC(c2ccccc2)CC1 (stereo not given),inactive,
Nc1ccc(S(=O)(=O)NC(=O)c2ccccc2)cc1,inactive,
C[C@H]1O[C@H](O[C@H]2[C@H](O)[C@@H](O)[C@@H](O[C@H]3[C@H](O)[C@@H](O)[C@H](O)O[C@@H]3CO)O[C@@H]2CO)[C@H](O)[C@@H](O)[C@@H]1N[C@H]1C=C(CO)[C@@H](O)[C@H](O)[C@H]1O,inactive,
CCCCCCCCCCC,inactive,
NC(Cc1c[nH]c2ccccc12)C(=O)O (stereo not given),inactive,
CC(=O)c1ccc(OCC(=O)N2CCCCC2)cc1,inactive,
C=C[C@@H](C)CCC=C(C)C,inactive,
CC(=O)OC[C@H]1O[C@@H](OC(C)=O)[C@H](OC(C)=O)[C@@H]1OC(C)=O,inactive,
CCC(C)N (stereo not given),inactive,
CC1CCC(C(C)(C)S)C(=O)C1 (stereo not given),inactive,
CC(C)CCC(=O)CCC(C)C,inactive,
O=C(CN1CCN(Cc2ccc3c(c2)OCO3)CC1)N1c2ccccc2Sc2ccccc21,inactive,
CCCCC/C=C/CC(=O)OC,inactive,
O=C1NC2NC(=O)NC2N1 (stereo not given),inactive,
CCNC(=O)/C=C/c1cccc(Br)c1,inactive,
CCCCCC(=O)OCC,inactive,

Compound,Potency,"ratio activity, negative = inhibition"
NC(=O)C1(N2CCCCC2)CCN(CCCC(=O)c2ccc(F)cc2)CC1,inactive,
Cc1ccccc1OCC1CO1 (stereo not given),inactive,
O=C(Oc1ccccc1C(=O)O)c1ccccc1O,inactive,
Nc1c(NC/C=C\COc2cc(CN3CCCCC3)ccn2)c(=O)c1=O,inactive,
CC(=O)N(CC(O)CO)c1c(I)c(C(=O)NCC(O)CO)c(I)c(C(=O)NCC(O)CO)c1I (stereo not given),inactive,
Nc1cc(S(=O)(=O)O)ccc1S(=O)(=O)O,inactive,
CCC(O)C(C)(C)C (stereo not given),inactive,
COC(OC)C(C)c1ccccc1 (stereo not given),inactive,
COC(/C=C(\C)CCC=C(C)C)OC,inactive,
O=C(O)c1ccc(OCCN2CCCCC2)cc1,inactive,
CCCCCCCCCCCCOC(C)=O,inactive,
O=C(O)c1ccccc1C(=O)OCc1ccccc1,inactive,
O=C(COCCOCCOCC(=O)Nc1c(I)cc(I)c(C(=O)O)c1I)Nc1c(I)cc(I)c(C(=O)O)c1I,inactive,
C[C@H](CCC(=O)NCC(=O)O)[C@H]1CC[C@H]2[C@@H]3[C@H](O)C[C@@H]4C[C@H](O)CC[C@]4(C)[C@H]3C[C@H](O)[C@]12C,inactive,
C=CCCCCCCCCCCC,,16.1% [at 5.95 µM]
O=[Si]=O,inactive,
Oc1ccccc1Cc1ccccc1O,30.9 µM (active),
CC1=NN(c2ccc(S(=O)(=O)O)cc2)C(=O)C1N=Nc1ccccc1 (stereo not given),inactive,
CN[C@@H]1[C@H](O)[C@H](NC)[C@H]2O[C@@]3(O)C(=O)C[C@@H](C)O[C@H]3O[C@@H]2[C@H]1O,inactive,
CC(C)COC(=O)CCCCC(=O)OCC(C)C,inactive,
